The text below walks through data of the supplement of paper PMC10681739.
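Further: Full-length recombinant human RUNX1 bound to double-stranded 36-bp genomic probes on a high-density microarray, scored as Alexa488 fluorescence per spot via anti-RUNX1 antibody, median of four replicate spots.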

Chain of RUNX1 (Q01196 whole entry): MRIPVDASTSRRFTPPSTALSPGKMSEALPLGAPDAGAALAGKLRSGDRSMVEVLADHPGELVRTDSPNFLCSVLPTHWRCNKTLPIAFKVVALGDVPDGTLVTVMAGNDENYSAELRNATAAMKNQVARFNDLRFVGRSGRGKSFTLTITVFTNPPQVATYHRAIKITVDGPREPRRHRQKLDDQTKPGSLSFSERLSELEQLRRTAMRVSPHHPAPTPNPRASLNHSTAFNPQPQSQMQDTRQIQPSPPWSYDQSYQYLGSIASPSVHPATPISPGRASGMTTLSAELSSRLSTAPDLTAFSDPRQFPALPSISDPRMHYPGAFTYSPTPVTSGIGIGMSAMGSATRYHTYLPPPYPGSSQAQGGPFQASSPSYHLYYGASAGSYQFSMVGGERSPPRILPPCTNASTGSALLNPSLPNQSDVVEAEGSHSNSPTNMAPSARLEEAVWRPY

In the experiment the target is RUNX1 (UniProt Q01196). Description: RUNX1 binding intensity (PBM fluorescence), RUNX1 alone (arbitrary fluorescence units); higher = stronger binding. To be noted: RUNX1 concentration 2 nM; ETS1 concentration 0 nM. As to the method:
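Cooperative gcPBM on 36-bp genomic probes with neighbouring ETS1 and RUNX1 sites. Recombinant human RUNX1 (2 nM) was incubated alone or with ETS1 (25 nM) and detected with anti-RUNX1 antibody plus Alexa488 secondary. Values are medians over 4 replicate spots; the RUNX1+ETS1 data were normalised to the RUNX1-only data. The probes sit in constant array flanks that are not printed.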
Regarding TCCCCACACTTCCGGCCCCGCCCGCACAGCCGCACC, the RUNX1 binding intensity came to 1130.
Under TTTTATCCTTCCTTTTTTGTTCTTTGTGGTGGAGGT stands 1840.
Under GTGCTAAGTGAGGAAGTGCAGTTTACCGCACGGTGG stands 675; under CGGAGGCGGCCGGAAGTAGCGCTGCGGTTGGCAGCT, 937.
Under ACCATAAGGACCGGAAGCAGAGACCACACTGGTGCT stands 831; under CCAACTTTTGAGGGATGTGGTTACGTTTTCTAGATC, 1410.
For the sequence GCCACACAGGCAGGAAAGCCACAGCCCACGTCTCCG, the RUNX1 binding intensity amounted to 867.
Under TCATTTCCTCTGGTGTTATTGTGTTGTGGTTTTAAG stands 1580; under TACGTCACTTCCGGGCCGCCGTCCTGCGGGCAAGGG, 799; under AGGGACCCGGATGTCTGGTCTGCGGCTGCTCCTCTA, 756.
In turn, AGTCGGAAGCCATCTGCCCCAACTTGCGGTCTTCAC showed an RUNX1 binding intensity of 1070.
Under AGCTAGGACAGGATGTGAAAACCACACTGACAAAGT stands 919; under TGAGAAAACAGGAAGCGCCCAGTCACCACAGAAAGC, 765; under GCGGGAAAAGGGAAGTTTGCGGGAGGTCAAATCCAC, 867.
With ACAGGAAATGACATCAGAATCTCCAAACCACAACCA, the RUNX1 binding intensity is 1390.
Under AGCTAGACTACAGGAGGAAACCACAGCCTAAACCAG stands 1250; under CAGACAGGAGGCGGATGTGGGTGGCGCAGAATGAGC, 688.
Under CCCTGAGCACTTCCCCGTAAGGCTGCGGTGCACGGG stands 871.
As to TGAGCCTTGGAAGGAAATGATTCACCACAATACTGT, the RUNX1 binding intensity was 831.
Under CAGAGAAACAGGAAGAACAGTGGTTTCAACTGAAAT stands 783; under ACCGCCGGAAGTTTCTGCCGCGGCTTTGCGGGGACG, 791.
Take GGGGACCGGAAAGGGAGGGGTGGGCCGCAGGCGCCG: the RUNX1 binding intensity was determined as 766.
CAGTGTTCCGCGTCCGGGGGTTTGTGGGAGTTGCCT had an RUNX1 binding intensity of 989.
In the case of TTTGTCATATCAACAGGATGTGGTTCTCCCCTGGTT, the RUNX1 binding intensity was 905.
As to CTCGTGGGTGCCGGAAGTGGAGGCGGTTGGTGGGGT, the RUNX1 binding intensity was found to be 707.
Regarding CAGATTCCCGGAAAGGGGGACATGTAGCCGCAAAAG, the RUNX1 binding intensity is 815.
Consider TCTTGCCCGGGTCGGAAATGGTGGTCACGAGCGCTT, for which the RUNX1 binding intensity is 772.
Under GGCACTTCCGGTCCTGACCTGAAGCGGTAACCGTCA stands 719.
The sequence CCGTGGAAGGAAACGCTGCCAACCGCAACAGAAATG registered an RUNX1 binding intensity of 1700.
Under ATAGAAACTACAGGAAATACTGTGGTCAGGTTTTGA stands 822; under AGGTTCCGGCGAAAGTGACCGAAAGTAACCGCCGGG, 670; under CTGGTTTCATTTCCGGGTGCGGCTTCTGTCATAAAG, 924.
Under GGGCCCTTCCTGTGGCGCCTGCCGAGCTGTGGTTGG stands 716; under CTGAGTGAGACAGGATGTGGGCAGACCTCTAACACA, 733.
Under ATGGGGAACGGGAAATACGGCGGGAACCACAATCGC stands 777.
CCAACACAGGAAATAATTTGAAACCACAATCAGAAA registered an RUNX1 binding intensity of 1290.
TTGCACACGTGGGCGGGAAGTGGTTAAGCGGCCTCA returned an RUNX1 binding intensity of 725.
Under GGCGACCAGCTCCGGAAAGCGCGGTGGGGACGCGCT stands 805; under GAAGTCACTCAGGGAGGAAACCACAGGGCCGGTCCG, 880; under CTGGTAGAAAAGGAAGCAGGTTGTGGTGAGCATTTA, 767.
